Test results: the supplement of paper PMC9262897, “Low-cost anti-mycobacterial drug discovery using engineered E. coli” (Nature Communications, 2022)
Where a name gives a salt, the structure may show the parent alone. ± gives the standard deviation of the averaged measurements.

Tests used:
Assay in all cases: growth (OD600 after 10 h); higher = more growth (less inhibition)
[1] = system: E. coli TESEC Alr+ wild-type control; details: compound 0.1 mM; raw OD600 reference: median of DMSO wells 0.241, cell-free background 0.041
Description: (§1)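 TESEC Mtb Alr E. coli, or the Alr+ wild-type control, in 384-well plates with Prestwick library compounds at 0.1 mM and 1% DMSO, across arabinose induction levels of 1E3 to 1E7 nM. Growth is read as OD600 after 10 h at 37 °C in triplicate biological replicates.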

E. coli TESEC Mtb Alr [2] = details: compound 0.1 mM
Description: as §1

E. coli TESEC Mtb Asd = details: compound 0.1 mM
Description: (§2)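 TESEC E. coli strains in which the native enzyme is deleted and replaced by arabinose-inducible Mtb Asd, DapB, CysH or TrpD, each grown in its selective medium. Strains were screened against the Prestwick library at 0.1 mM and 1% DMSO in 384-well format at low and high arabinose induction. Growth is read as OD600 after 10 h in triplicate.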

E. coli TESEC Mtb DapB = details: compound 0.1 mM
Description: as §2

[3] = system: E. coli TESEC Alr+ wild-type control; details: compound 0.1 mM; raw OD600 reference: median of DMSO wells 0.49, cell-free background 0.052
Description: (§3)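 TESEC Mtb Alr E. coli (ΔaraC ΔtolC ΔentC Δalr ΔdadX, arabinose-inducible Mtb Alr) or the Alr+ wild-type control strain, grown in defined M9-fructose medium without D-alanine in 96-well plates with Prestwick library compounds at 0.1 mM and 1% DMSO. Low Alr induction is 0.1 µM arabinose and high induction is 10 mM arabinose.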

E. coli TESEC Mtb Alr [4] = details: compound 0.1 mM; remark: listed apart in the source
Description: as §3

[5] = arabinose 1000 nM, raw OD600 reference: median of DMSO wells 0.294, cell-free background 0.041
[6] = arabinose 10000 nM, raw OD600 reference: median of DMSO wells 0.264, cell-free background 0.041
[7] = arabinose 100000 nM, raw OD600 reference: median of DMSO wells 0.201, cell-free background 0.041
[8] = arabinose 1000000 nM, raw OD600 reference: median of DMSO wells 0.193, cell-free background 0.041
[9] = arabinose 10000000 nM, raw OD600 reference: median of DMSO wells 0.146, cell-free background 0.041
[10] = arabinose induction (level): High, raw OD600 reference: median of DMSO wells 0.331, cell-free background 0.041
[11] = arabinose induction (level): Low, raw OD600 reference: median of DMSO wells 0.417, cell-free background 0.041
[12] = arabinose induction (level): High, raw OD600 reference: median of DMSO wells […], cell-free background 0.041
[13] = arabinose induction (level): Low, raw OD600 reference: median of DMSO wells 0.227, cell-free background 0.041
[14] = arabinose 100 nM, raw OD600 reference: median of DMSO wells 0.413, cell-free background 0.052
[15] = arabinose 10000000 nM, raw OD600 reference: median of DMSO wells […], cell-free background 0.052

SMILES | growth [1] | growth (E. coli TESEC Mtb Alr [2]; [5]) | growth (E. coli TESEC Mtb Alr [2]; [6]) | growth (E. coli TESEC Mtb Alr [2]; [7]) | growth (E. coli TESEC Mtb Alr [2]; [8]) | growth (E. coli TESEC Mtb Alr [2]; [9]) | growth (E. coli TESEC Mtb Asd; [10]) | growth (E. coli TESEC Mtb Asd; [11]) | growth (E. coli TESEC Mtb DapB; [12]) | growth (E. coli TESEC Mtb DapB; [13]) | growth [3] | growth (E. coli TESEC Mtb Alr [4]; [14]) | growth (E. coli TESEC Mtb Alr [4]; [15])
CC(=O)N[C@@H](CC(C)C)C(=O)O [N-Acetyl-L-leucine] | 0.243 ± 0.013 | 0.292 ± 0.016 | 0.259 ± 0.004 | 0.219 ± 0.0097 | 0.192 ± 0.0042 | 0.134 ± 0.0046 | 0.378 ± 0.077 | 0.476 ± 0.0098 | 0.206 ± 0.0033 | 0.205 ± 0.0021 | 0.637 ± 0.023 | 0.41 ± 0.013 | 0.349 ± 0.0042
CCCCN(CCCC)CCC(O)c1cc2c(Cl)cc(Cl)cc2c2cc(C(F)(F)F)ccc12 (stereo not drawn) [Halofantrine hydrochloride] | 0.24 ± 0.011 | 0.313 ± 0.006 | 0.31 ± 0.0059 | 0.2 ± 0.014 | 0.18 ± 0.0064 | 0.175 ± 0.0054 | 0.282 ± 0.059 | 0.457 ± 0.054 | 0.259 ± 0.018 | 0.291 ± 0.037 | 0.53 ± 0.019 | 0.452 ± 0.016 | 0.427 ± 0.019
CNCCC(Oc1ccc(C(F)(F)F)cc1)c1ccccc1 (stereo not drawn) [Fluoxetine hydrochloride] | 0.129 ± 0.0027 | 0.0669 ± 0.0012 | 0.133 ± 0.0068 | 0.0693 ± 0.0015 | 0.0486 ± 0.00026 | 0.05543 ± 0.00047 | 0.0984 ± 0.0045 | 0.086 ± 0.016 | 0.142 ± 0.036 | 0.132 ± 0.0058 | 0.118 ± 0.11 | 0.411 ± 0.011 | 0.0614 ± 0.0047
O=C(O)c1cn(-c2ccc(F)cc2)c2cc(N3CCNCC3)c(F)cc2c1=O [Sarafloxacin] | 0.0422 ± 0.00026 | 0.0454 ± 0.0031 | 0.0399 ± 0.0003 | 0.04133 ± 0.00015 | 0.0405 ± 0.0013 | 0.0412 ± 0.0021 | 0.0475 ± 0.0021 | 0.047 ± 0.0013 | 0.0494 ± 0.00055 | 0.0482 ± 0.00017 | 0.0534 ± 0.00044 | 0.0545 ± 0.00093 | 0.0532 ± 0.0002
Clc1ccc(Nc2nnc(Cc3ccncc3)c3ccccc23)cc1 [Vatalanib] | 0.104 ± 0.031 | 0.0967 ± 0.038 | 0.0476 ± 0.003 | 0.0763 ± 0.0031 | 0.0489 ± 0.0002 | 0.0787 ± 0.0014 | 0.112 ± 0.017 | 0.0893 ± 0.021 | 0.203 ± 0.081 | 0.15 ± 0.015 | 0.514 ± 0.0082 | 0.303 ± 0.17 | 0.0605 ± 0.0043
COc1cccc2c1C(=O)c1c(O)c3c(c(O)c1C2=O)C[C@@](O)(C(C)=O)C[C@@H]3O[C@H]1C[C@H](N)[C@H](O)[C@H](C)O1 [Daunorubicin hydrochloride] | 0.0457 ± 0.0022 | 0.0442 ± 0.0008 | 0.04263 ± 5.8e-05 | 0.0446 ± 0.001 | 0.04253 ± 0.00038 | 0.0433 ± 0.0001 | 0.058 ± 0.0071 | 0.0577 ± 0.0054 | 0.0527 ± 0.0011 | 0.0519 ± 0.00092 | 0.053 ± 0.00055 | 0.0571 ± 0.0011 | 0.0536 ± 0.00026
Cc1nnc(NS(=O)(=O)c2ccc(N)cc2)s1 [Sulfamethizole] | 0.254 ± 0.0053 | 0.288 ± 0.011 | 0.236 ± 0.004 | 0.211 ± 0.032 | 0.155 ± 0.0088 | 0.139 ± 0.0043 | 0.326 ± 0.045 | 0.433 ± 0.018 | 0.189 ± 0.0042 | 0.183 ± 0.0058 | 0.462 ± 0.018 | 0.411 ± 0.011 | 0.33 ± 0.011
CC1(C)S[C@@H]2[C@H](NC(=O)[C@H](NC(=O)N3CCNC3=O)c3ccccc3)C(=O)N2[C@H]1C(=O)O [Azlocillin sodium salt] | 0.238 ± 0.0043 | 0.312 ± 0.008 | 0.276 ± 0.0051 | 0.177 ± 0.0081 | 0.195 ± 0.013 | 0.152 ± 0.015 | 0.31 ± 0.035 | 0.442 ± 0.025 | 0.177 ± 0.015 | 0.222 ± 0.031 | 0.631 ± 0.06 | 0.403 ± 0.017 | 0.361 ± 0.013
CO/N=C(\C(=O)N[C@@H]1C(=O)N2C(C(=O)OC(C)OC(C)=O)=C(COC(N)=O)CS[C@H]12)c1ccco1 (stereo partly drawn) [Cefuroxime axetil] | 0.148 ± 0.0057 | 0.115 ± 0.007 | 0.0663 ± 0.0028 | 0.124 ± 0.0033 | 0.166 ± 0.0066 | 0.158 ± 0.006 | 0.246 ± 0.023 | 0.316 ± 0.011 | 0.196 ± 0.022 | 0.215 ± 0.057 | 0.427 ± 0.051 | 0.059 ± 0.0076 | 0.257 ± 0.011
CC[C@H]1OC(=O)[C@H](C)[C@@H](O[C@H]2C[C@@](C)(OC)[C@@H](O)[C@H](C)O2)[C@H](C)[C@@H](O[C@@H]2O[C@H](C)C[C@H](N(C)C)[C@H]2O)[C@](C)(O)C[C@@H](C)C(=O)[C@H](C)[C@@H](O)[C@]1(C)O [Erythromycin] | 0.04107 ± 0.00038 | 0.0413 ± 0.0016 | 0.03973 ± 5.8e-05 | 0.0421 ± 0.0013 | 0.0401 ± 0.0001 | 0.0414 ± 0.00076 | 0.0563 ± 0.0023 | 0.0536 ± 0.0019 | 0.04857 ± 0.00045 | 0.052 ± 0.0057 | 0.0538 ± 0.0043 | 0.0567 ± 0.0002 | 0.05153 ± 0.00031
Cc1cc(C(C)(C)CC(C)(C)C)ccc1OCCOCC[N+](C)(C)Cc1ccccc1 [Methyl benzethonium chloride] | 0.0446 ± 0.0012 | 0.0483 ± 0.0025 | 0.0504 ± 0.002 | 0.0489 ± 0.00059 | 0.04487 ± 0.00031 | 0.04963 ± 0.00035 | 0.0532 ± 0.001 | 0.0608 ± 0.0092 | 0.0545 ± 0.0014 | 0.0542 ± 0.00078 | 0.0474 ± 0.00066 | 0.0556 ± 0.0023 | 0.0529 ± 0.0018
O=C(O[C@@H]1C[C@@H]2C[C@H]3C[C@H](C1)N2CC3=O)c1c[nH]c2ccccc12 [Dolasetron mesilate] | 0.204 ± 0.0058 | 0.25 ± 0.0086 | 0.238 ± 0.0033 | 0.137 ± 0.0054 | 0.0823 ± 0.0017 | 0.114 ± 0.0051 | 0.226 ± 0.044 | 0.482 ± 0.053 | 0.192 ± 0.019 | 0.217 ± 0.016 | 0.473 ± 0.027 | 0.405 ± 0.016 | 0.23 ± 0.036
Cc1cn([C@H]2C[C@H](N=[N+]=[N-])[C@@H](CO)O2)c(=O)[nH]c1=O [Zidovudine, AZT] | 0.0935 ± 0.0041 | 0.0804 ± 0.011 | 0.0544 ± 0.0014 | 0.0839 ± 0.0005 | 0.0604 ± 0.0022 | 0.103 ± 0.0045 | 0.1 ± 0.0079 | 0.0819 ± 0.012 | 0.148 ± 0.0088 | 0.0825 ± 0.0056 | 0.199 ± 0.0087 | 0.166 ± 0.012 | 0.125 ± 0.017
Cc1c(N(C)C)c(=O)n(-c2ccccc2)n1C [Amidopyrine] | 0.242 ± 0.0096 | 0.28 ± 0.016 | 0.2721 ± 0.0006 | 0.225 ± 0.02 | 0.184 ± 0.0082 | 0.138 ± 0.0025 | 0.373 ± 0.017 | 0.41 ± 0.042 | 0.21 ± 0.017 | 0.254 ± 0.056 | 0.462 ± 0.039 | 0.412 ± 0.0055 | 0.365 ± 0.037
CCCC1C(=O)N2C(N(C)C)=Nc3ccc(C)cc3N2C1=O (stereo not drawn) [Azapropazone] | 0.226 ± 0.0057 | 0.287 ± 0.0066 | 0.2549 ± 0.002 | 0.178 ± 0.011 | 0.158 ± 0.0037 | 0.134 ± 0.0021 | 0.195 ± 0.031 | 0.323 ± 0.064 | 0.185 ± 0.015 | 0.206 ± 0.025 | 0.483 ± 0.02 | 0.399 ± 0.013 | 0.301 ± 0.0094
NC1CCN(c2c(F)cc3c(=O)c(C(=O)O)cn(C4CC4)c3c2Cl)C1 (stereo not drawn) [Clinafloxacin] | 0.0416 ± 0.0001 | 0.0399 ± 0.00042 | 0.0399 ± 0.00047 | 0.0418 ± 0.0019 | 0.03957 ± 5.8e-05 | 0.04037 ± 0.00015 | 0.0476 ± 0.0014 | 0.0476 ± 0.0014 | 0.0489 ± 0.0013 | 0.0481 ± 0.00067 | 0.05277 ± 0.00038 | 0.05347 ± 0.0004 | 0.0504 ± 0.00086
